Screening data: PubChem BioAssay, National Center for Advancing Translational Sciences (NCATS)
The list is not random: actives were taken first. Their share in the collection is about 21%.
Pf growth 48h: P. falciparum growth inhibition at 48 hours (one generation). P. falciparum luciferase growth in erythrocytes, 48 h. Potency, µM (titrated, usually from 28.7 µM), usual class: inhibitors. actives 5.9% (n = 310,000). AID 504832
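Read-out is firefly luciferase luminescence from an integrated reporter in P. falciparum, so falling signal marks reduced parasite growth. Infected erythrocytes were at 2% hematocrit and 0.1% parasitemia (final) in Albumax-supplemented RPMI 1640.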
Pf growth 96h: P. falciparum growth inhibition at 96 hours | actives 6.9% (n = 320,000) | P. falciparum luciferase reporter growth, 96 h | Potency, µM (highest dose often 28.7 µM), most hits filed as inhibitors | AID 504834
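P. falciparum expressing integrated firefly luciferase grown in erythrocytes (2% hematocrit, 0.05% parasitemia final) with compounds for 96 hours at 37 C, 5% CO2. Growth inhibition read as loss of luminescence after adding luciferase detection reagent.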
CHX counter: affects cycloheximide protein synthesis inhibition readout, counter-screen; cell reporter, cycloheximide protein synthesis inhibition counterscreen; max response, %; actives 12% (n = 300,000); AID 2314; in the data active means max response mostly above about 13%, no sharp cut-off; inactive means mostly below about 14%; further: read at 38.3 µM for the half of the compounds with a filed dose
HCV inhibitor: blocks hepatitis C virus. Potency, µM (titrated, usually from 41.8 µM), usual class: inhibitors. actives 3.4% (n = 340,000). Huh7.5.1 HCVcc-Cre infection, luciferase reporter, 44 h
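Luciferase read-out (15 sec integration) after a 15 min room-temperature substrate step quantifies HCVcc-Cre infection. Cells, 1,000 per well, had compound added 4 h post-plating, then virus at ~0.5 moi, and were cultured 44 h.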
Shiga toxin inh: Shiga toxin inhibition; Vero cells, Shiga toxin protein synthesis inhibition reporter; inhibition, % at 38.7 µM; actives 9.2% (n = 290,000); in the data active means inhibition mostly above about 28%, no sharp cut-off; inactive means mostly below about 43%
HCMV inh: blocks human cytomegalovirus replication. HFF cells, HCMV-luciferase reporter, 72 h; hits give low values. actives 4.5% (n = 410,000). activity change, negative = inhibition, % at 57.5 µM; in the data active means activity change below about -60%; inconclusive means no clear call, values can overlap the other calls; inactive means above about -39%
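After 16 h attachment at 37C, HFF cells received test compound and HCMV-luciferase (1 PFU/cell); reporter luminescence read 72 h later, data normalized against buffer-only and known inhibitor Salinomycin.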
Hits are given with their value; 0 = inactive; ? = inconclusive; - = no result shown; [ ] = remark or other dose. Unless noted, the call rests on the fitted dose curve; in most records, active means well fitted inhibition curve with a large enough effect; inconclusive means small, poorly fitted or top-dose-only effect, or another doubt; inactive means no such curve, though single readings can be large or run the other way.

SMILES | Pf growth 48h | Pf growth 96h | CHX counter | HCV inhibitor | Shiga toxin inh | HCMV inh
COc1ccccc1CNC(=O)CCn1c(=O)c2ccccc2n(CC(=O)Nc2ccc(C)cc2)c1=O | - | - | - | - | - | 0
Cc1cccc(CCN2C(N(C)C)=NC[C@@H]2Cc2ccccc2)c1 | - | - | - | 0 | - | 0
Oc1ccc(-c2cc(-c3ccc(O)cc3)nc(-c3ccccc3)n2)cc1 | 0[0.00184 µM] | 5.86µM | 0 | ? | 0 | 0
CC1CCN(Cc2nnc(-c3cccc(Br)c3)o2)CC1 | 0 | 0 | 34 | 0 | 32 | 0
CCOC(=O)N1CCN(c2nc(-c3cccs3)nc3ccccc23)CC1 | 0 | ? | 0 | ? | 0 | ?
Fc1ccc(Nc2nc(Nc3ccc(F)cc3)nc(N3CCOCC3)n2)cc1 | - | - | - | - | - | 0
COc1ccc(-c2nc3ccccc3nc2-c2ccccc2)cc1 | ? | 0 | 0 | 0 | 0 | 0
COc1cccc(C(=O)NCC2CCCN(C(=O)c3ccc(C=O)cc3)C2)c1OC (centres undefined) | 0 | ? | 0 | 0 | 0 | 0
CCOC(=O)c1ccc(NC(=O)CCc2nc(-c3cccc(C)c3)no2)cc1 | ? | - | 0 | 8.9µM | 0 | 0
Cc1ccc(CN(Cc2ccco2)C(=O)COc2ccc(C)c(C)c2)cc1 | - | - | - | - | - | 0
COc1ccc(-n2nnnc2C2CCN(S(=O)(=O)c3cccc(C(F)(F)F)c3)CC2)cc1 | - | - | - | - | - | 0
COc1ccc(C(=O)Nc2ccnn2C2CCN(C(=O)c3cccnc3)CC2)cc1 | 0 | ? | 30 | 0 | 60 | 0
Cc1cccc(-c2nc(C#N)c(NCc3ccco3)o2)c1 | 0 | 0 | 56.7 | 0 | 53.5 | 0
CCC1=NN2C(=N)/C(=C\c3ccc(OCCOc4ccc(NC(C)=O)cc4)cc3)C(=O)N=C2S1 | 0 | 0 | 0 | 0 | 0 | 0
CCNC(=O)C1CN(S(=O)(=O)c2ccccc2)CCN1S(=O)(=O)c1ccccc1 (centres undefined) | 0 | 2.33µM | 0 | 0 | 0 | 0
CCOc1ccc(NC(=O)c2ccccc2OCC(=O)c2ccccc2)cc1 | - | ? | 48 | ? | 0 | 0
Brc1ccccc1-c1nnc(-c2cccnc2)o1 | 0 | 0 | 29.5 | 0 | 48.9 | 0
CCCCSc1nc2sc3c(c2c(=O)n1-c1ccc(C)cc1)CCN(C)C3 | ? | ? | 0 | 0 | 0 | 0
CCOC(=O)c1cccc(NS(=O)(=O)c2ccc(-c3coc(C)n3)cc2)c1 | - | - | - | - | - | 0
Cc1nc2ccccc2c(=O)n1/N=C/c1ccccc1 | 0 | 0 | 0 | 0 | 0 | 0
CCN(C(=O)C(C)N1C(=O)/C(=C/c2cccs2)SC1=S)C1CCS(=O)(=O)C1 (centres undefined) | ? | ? | 0 | 0 | 0 | -63.5
O=C(N/N=C/c1c[nH]c2ccccc12)C1COc2ccccc2O1 (centres undefined) | 0 | 10µM | 0 | ? | 0 | 0
CCOC(=O)CNC(=O)N1CCCC(N(C)CCc2ccccc2)C1 (centres undefined) | 0 | 0 | 0 | 0 | 0 | 0
CN1CCN(Cc2nnc(-c3ccccc3)o2)CC1 | 0 | 0 | 0 | 0 | 0 | 0
O=C(Nc1ccccc1C(F)(F)F)c1ccc2oc(=O)c(S(=O)(=O)c3ccc(F)cc3)cc2c1 | - | - | - | - | - | 0
SMILES | Pf growth 48h | Pf growth 96h | CHX counter | HCV inhibitor | Shiga toxin inh | HCMV inh
CCN(CC)C(=O)Oc1ccc(Cl)c2cccnc12 | 0 | 0 | 0 | 0 | 0 | 0
CC(CN1CCOCC1)OC(=O)c1ccccc1Cl (centres undefined) | 0 | ? | 10 | 0 | 0 | 0
CC1CCN(C(=O)/C=C/c2ccc(C(C)(C)C)cc2)CC1 | 0 | 0 | 39 | 0 | 21 | 0
CCOc1ccc(C(C)NC(=S)NCc2ccc(Cl)cc2)cc1 (centres undefined) | ? | 5.2µM | 0 | ? | 0 | -74
O=C(CSc1nncs1)Nc1ccc2c(c1)OCCO2 | - | 0 | 59 | 0 | 58 | 0
CC(/C=C1\SC(=O)N(CC(=O)Nc2ccc(O)cc2)C1=O)=C\c1ccccc1 | 0 | 0 | 0 | ? | 40 | 0
COc1cccc(OC)c1C(=O)Nc1c(C)n(C)n(-c2ccccc2)c1=O | 0 | 10µM | 0 | 0 | 0 | 0
CCCCCn1c(CN2CCN(c3cccc(Cl)c3)CC2)nc2c1c(=O)[nH]c(=O)n2C | 13µM | ? | 0 | 0 | 0 | 0
FC(F)(F)c1cccc(N2CCN(Cc3cccnc3)CC2)c1 | ? | 4.7µM | 0 | 0 | 0 | ?
CCCc1nn(C)c(C(=O)Nc2ccccc2)c1Cl | 0 | 0 | 92 | 0 | 72 | 0
O=C1CCCC2=C1C(c1ccncc1)c1c(nc(SCc3ccccc3Cl)[nH]c1=O)N2 (centres undefined) | 0 | - | 0 | 0 | 0 | 0
O=C(CSc1ncnc2scc(-c3ccccc3)c12)Nc1ccc(C(=O)O)cc1 | 0 | 0 | 0 | 0 | 0 | 0
Nc1ccc(-c2cc(-c3ccc(N)cc3)nc(-c3ccccc3)n2)cc1 | 0 | 0 | 0 | 0 | 0 | 0
COc1ccc(NC(=O)C2CCCN2S(=O)(=O)c2ccc(C)cc2)cc1 (centres undefined) | - | ? | 0 | 0 | 0 | 0
O=C(CO/N=C/c1ccc(OC(F)F)cc1)NCc1ccco1 | 0 | 0 | 0 | 0 | 0 | 0
CCN(CC)c1nc(N)c2c(N)nc3c(c2c1C#N)CC(c1ccccc1)O3 (centres undefined) | 2.33µM | - | 0 | ? | 0 | 0
O=C(COC(=O)c1cccc(O)c1)Nc1ccc(S(=O)(=O)N2CCOCC2)cc1 | 0 | 0 | - | 0 | - | 0
COc1cc(-c2noc(CCC(N)=O)n2)cc(OC)c1OC | 0 | 9.3µM | 0 | - | 0 | 0
c1ccc(CSc2nnc(-c3ccco3)n2Cc2ccco2)cc1 | ? | ? | 37.5 | 0 | 0 | 0
COc1ccc2oc(-c3ccc(C)c(NC(=O)c4cccnc4)c3)nc2c1 | - | - | - | - | - | 0
CCOC(=O)c1cc(-c2ccccc2)n(CC(=O)NC2CCC(C)CC2)c1C (centres undefined) | - | - | - | - | - | 0
CCC(Oc1ccc2c(=O)c(-c3ccccc3OC)coc2c1)C(=O)OCc1ccccc1 (centres undefined) | 0 | ? | 0 | ? | 0 | 0
CCS(=O)(=O)c1ccc(O)c(NC(=O)COc2ccc(OC)cc2)c1 | 0 | ? | 0 | 0 | 0 | 0
Cc1ccc2nc(N3CCN(c4cccc(C(F)(F)F)c4)CC3)c3nnnn3c2c1 | - | - | - | - | - | 0
COc1cccc(CNC(=O)Cn2nc(C)n3c(cc4cc(C)ccc43)c2=O)c1OC | - | - | - | - | - | 0
SMILES | Pf growth 48h | Pf growth 96h | CHX counter | HCV inhibitor | Shiga toxin inh | HCMV inh
CCOC(=O)c1ccccc1NC(=O)Cn1c(-c2nonc2N)nc2ccccc21 | 0 | 0 | 0 | ? | 0 | -74
O=C1c2ccccc2C(=O)c2[nH]cnc21 | ? | ? | 0 | 0 | 0 | 0
Cc1csc2nc(COc3ccccc3NC(=O)c3ccc(C(C)(C)C)cc3)cc(=O)n12 | - | - | - | - | - | 0
CC(C)Oc1ccc(CCNC(=O)C2CCC(=O)N(Cc3cccc(F)c3)C2)cc1 (centres undefined) | 0 | ? | 55 | 0 | 0 | 0
COc1ccc(C2=NOC(Cn3nc(C(=O)NCc4ccccc4OC)cc3-c3ccccc3)C2)cc1 (centres undefined) | 13µM | ? | - | ? | - | 0
COc1ccc(-c2cc(CCC(=O)N3CCN(c4cc(C)ccc4C)CC3)on2)cc1 | - | - | - | ? | - | 0
CCN1CCCc2cc(CN(CCN3CCOCC3)C(=S)Nc3ccc(OC)cc3)ccc21 | 0 | 5.86µM | 0 | 0 | 0 | 0
O=C(CSc1ccc(Br)cc1)N1CCN(C(=O)c2ccco2)CC1 | 0 | 0 | 0 | 0 | 0 | 0
